We go through 37 compounds from PubChem BioAssay (EPA / NIEHS).

As a reminder, the AC50 is the concentration at which the activity in the assay is half-maximal.

SMILES strings stand for the structures. Results filed as inconclusive are left out. The source made the active and inactive calls. How the source made its calls: active means hit-call score of the fitted dose curve at least 0.9, where 1 is the maximum; inconclusive means response in the unintended direction; inactive means score below 0.9.

Test [1] addresses human IkappaB Kinase alpha (IKKa), CHUK (gene 1147) (UniProt O15111). Kind of test: NVS_ENZ_hIKKa: NovaScreen (NVS) Enzymatic Assay for human IkappaB Kinase alpha (IKKa) (AID 2283167). A digest of the protocol:
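Cell-free recombinant human IKKa with fluorescent substrate, product separated by electrophoretic mobility shift; read 1 hour after dosing. Primary screen duplicate at 25 uM, actives then concentration-response up to 50 uM; loss of signal relative to DMSO.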

For test [2], the target named is human MAP Kinase-Activated Protein Kinase 2 (MAPKAPK2), MAPKAPK2 (gene 9261) (UniProt P49137). As to the kind of experiment: NVS_ENZ_hMAPKAPK2: NovaScreen (NVS) Enzymatic Assay for human MAP Kinase-Activated Protein Kinase 2 (MAPKAPK2) (AID 2283178). A digest of the protocol:
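Cell-free recombinant human MAPKAPK2 activity measured by fluorescence with electrophoretic mobility shift separation of substrate and product, 1 hr after dosing. Loss of signal versus DMSO; primary screen at 25 uM, concentration-response up to 50 uM.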

Test [3] addresses human Mitogen- and Stress-activated Protein Kinase-1 (Msk1), RPS6KA5 (gene 9252) (UniProt O75582). Kind of test: NVS_ENZ_hMsk1: NovaScreen (NVS) Enzymatic Assay for human Mitogen- and Stress-activated Protein Kinase-1 (Msk1) (AID 2283187). In a few lines:
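Recombinant kinase with fluorescent substrate; product separated by electrophoretic mobility shift, read 1 h after dosing. Screened in duplicate at 25 uM; hits (e.g. ≥30% inhibition) tested in concentration–response up to 50 uM. DMSO baseline.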

The target of test [4] is human Insulin Receptor (InsR), INSR (gene 3643) (UniProt P06213). As to the kind of experiment: NVS_ENZ_hInsR: NovaScreen (NVS) Enzymatic Assay for human Insulin Receptor (InsR) (AID 2283168). In a few lines: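 Fluorescent substrate phosphorylation by recombinant kinase, product resolved by electrophoretic mobility shift, read 1 h after dosing. Screened in duplicate at 25 uM; hits (e.g., 30% inhibition) run in concentration-response to 50 uM; DMSO as baseline.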

For test [5], the target named is human Janus Kinase 2 (Jak2), JAK2 (gene 3717) (UniProt O60674). Kind of test: NVS_ENZ_hJak2: NovaScreen (NVS) Enzymatic Assay for human Janus Kinase 2 (Jak2) (AID 2283169). In a few lines:
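Cell-free recombinant human JAK2 enzyme activity assay, fluorescence/electrophoretic mobility shift read 1 h after dosing. Screened in duplicate at 25 uM, then concentration-response up to 50 uM; activity as signal loss relative to DMSO.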

Test [6] concerns the target Mitogen-activated protein kinase 3 (Homo sapiens) (UniProt P27361). Kind of test: NVS_ENZ_hMAPK3: NovaScreen (NVS) Enzymatic Assay for human Mitogen-Activated Protein Kinase 3 (MAPK 3) (AID 2283177). A digest of the protocol:
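Cell-free enzymatic assay with recombinant protein and specific substrate; fluorescence and electrophoretic mobility shift read-out 1 h after dosing. Primary screen duplicate at 25 uM; actives then run in concentration-response up to 50 uM, loss of signal versus DMSO.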

Test [7] deals with human p21 Activated Kinase 4 (PAK4), PAK4 (gene 10298) (UniProt O96013). As to the kind of experiment: NVS_ENZ_hPAK4: NovaScreen (NVS) Enzymatic Assay for human p21 Activated Kinase 4 (PAK4) (AID 2283189). In a few lines: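 Cell-free recombinant human PAK4 activity assay; fluorescent substrate and product separated by electrophoretic mobility shift, read 1 h after dosing. Initially tested in duplicate at 25 uM, relative to DMSO baseline.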

For test [8], the target named is human c-Jun N-terminal Kinases (JNK2), MAPK9 (gene 5601) (UniProt P45984). As to the kind of experiment: NVS_ENZ_hJNK2: NovaScreen (NVS) Enzymatic Assay for human c-Jun N-terminal Kinases (JNK2) (AID 2283171). In a few lines:
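Cell-free recombinant human JNK2 activity assay; fluorescent substrate and product separated by electrophoretic mobility shift, read 1 h after dosing. Primary duplicate screen at 25 uM; actives run in concentration-response up to 50 uM, relative to DMSO.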

In test [9] the target is human MET Proto-Oncogene, Receptor Tyrosine Kinase (MET), MET (gene 4233) (UniProt P08581). As to the kind of experiment: NVS_ENZ_hMet: NovaScreen (NVS) Enzymatic Assay for human MET Proto-Oncogene, Receptor Tyrosine Kinase (MET) (AID 2283180). In a few lines:
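Cell-free MET kinase assay using recombinant protein and fluorescent substrate, with mobility-shift separation; read 1 h after dosing. Primary duplicate at 25 uM; actives in singleton concentration-response to 50 uM maximum. Signal loss versus DMSO.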

Test [10] has as its target human Matrix Metalloproteinase-7 (MMP7), MMP7 (gene 4316) (UniProt P09237). As to the kind of experiment: NVS_ENZ_hMMP7: NovaScreen (NVS) Enzymatic Assay for human Matrix Metalloproteinase-7 (MMP7) (AID 2283183). A digest of the protocol:
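Cell-free fluorescence enzymatic assay read 1 h after compound addition, activity loss analyzed against DMSO. Primary duplicate testing at 25 uM; compounds meeting threshold rerun in singleton concentration-response up to 50 uM.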

Test [11] has as its target human NIMA (Never In Mitosis Gene A)-Related Kinase 2 (NEK2), NEK2 (gene 4751) (UniProt P51955). Kind of test: NVS_ENZ_hNEK2: NovaScreen (NVS) Enzymatic Assay for human NIMA (Never In Mitosis Gene A)-Related Kinase 2 (NEK2) (AID 2283188). In a few lines: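 Cell-free NEK2 enzyme activity after 1 h exposure, read by fluorescence with electrophoretic mobility shift separating substrate and product. Primary screen in duplicate at 25 uM; actives then run as concentration series. Loss of signal versus DMSO scored.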

Test [12] concerns the target human Matrix Metalloproteinase-1 (MMP1), MMP1 (gene 4312) (UniProt P03956). As to the kind of experiment: NVS_ENZ_hMMP1: NovaScreen (NVS) Enzymatic Assay for human Matrix Metalloproteinase-1 (MMP1) (AID 2283181). A digest of the protocol: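 Human MMP1 enzyme activity measured by fluorescence 1 h after dosing, cell-free, with a specific substrate. Screened in duplicate at 25 uM; hits (e.g. 30% inhibition) run in concentration-response up to 50 uM; loss of signal versus DMSO.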

Test [13] concerns the target human Matrix Metalloproteinase-9 (MMP9), MMP9 (gene 4318) (UniProt P14780). As to the kind of experiment: NVS_ENZ_hMMP9: NovaScreen (NVS) Enzymatic Assay for human Matrix Metalloproteinase-9 (MMP9) (AID 2283190).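 Further: cell-free recombinant MMP9 protease activity read by fluorescent substrate signal; active means inhibition seen as loss of fluorescence signal versus DMSO.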 In a few lines:
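Cell-free fluorescence-intensity enzyme activity assay using extracted protein, read 1 h after dosing. Loss of signal versus DMSO baseline indicates inhibition; primary screen in duplicate at 25 uM, actives followed up in concentration series.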

The target of test [14] is Collagenase 3 (Homo sapiens) (UniProt P45452). As to the kind of experiment: NVS_ENZ_hMMP13: NovaScreen (NVS) Enzymatic Assay for human Matrix Metalloproteinase-13 (MMP13) (AID 2283182). In a few lines: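 Recombinant MMP13 cleaving fluorescent substrate, cell-free, measured 1 h after dosing. Primary duplicate screen at 25 uM; actives tested in concentration-response up to 50 uM; loss of signal relative to DMSO.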

For test [15], the target named is human Matrix Metalloproteinase-2 (MMP2), MMP2 (gene 4313) (UniProt P08253). As to the kind of experiment: NVS_ENZ_hMMP2: NovaScreen (NVS) Enzymatic Assay for human Matrix Metalloproteinase-2 (MMP2) (AID 2283184). In a few lines: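 Cell-free recombinant MMP2 activity with a fluorescent substrate, read 1 h after dosing. Primary screen in duplicate at 25 uM; actives then run in concentration series; loss of signal fitted versus DMSO.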

Test [16] concerns the target human Mitogen-Activated Protein Kinase 1 (MAPK 1), MAPK1 (gene 5594) (UniProt P28482). As to the kind of experiment: NVS_ENZ_hMAPK1: NovaScreen (NVS) Enzymatic Assay for human Mitogen-Activated Protein Kinase 1 (MAPK 1) (AID 2283175). A digest of the protocol:
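Cell-free recombinant human MAPK1 enzymatic assay, fluorescence/electrophoretic mobility shift read at 1 h; loss of signal vs DMSO. Primary screen in duplicate at 25 uM; actives (e.g. ≥30% inhibition) run as concentration-response up to 50 uM.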

The target of test [17] is human Matrix Metalloproteinase-3 (MMP3), MMP3 (gene 4314) (UniProt P08254). As to the kind of experiment: NVS_ENZ_hMMP3: NovaScreen (NVS) Enzymatic Assay for human Matrix Metalloproteinase-3 (MMP3) (AID 2283185). A digest of the protocol: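 Cell-free recombinant human MMP3 activity, fluorescence intensity read 1 h after dosing. Primary screen duplicate at 25 uM, actives retested in concentration series; loss of signal vs DMSO baseline.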

Test [18] addresses human Phosphodiesterase 4A1 (PDE4A1), PDE4A (gene 5141) (UniProt P27815). As to the kind of experiment: NVS_ENZ_hPDE4A1: NovaScreen (NVS) Enzymatic Assay for human Phosphodiesterase 4A1 (PDE4A1) (AID 2283191). A digest of the protocol: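 Cell-free recombinant human PDE4A1 with fluorescent substrate; product separated by electrophoretic mobility shift, 1 h. Screened at 25 uM, then up to 50 uM in concentration-response; loss of signal fitted against DMSO.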

human p21 Activated Kinase 4 (PAK4), PAK4 (gene 10298), sequence (O96013 whole entry, looked up): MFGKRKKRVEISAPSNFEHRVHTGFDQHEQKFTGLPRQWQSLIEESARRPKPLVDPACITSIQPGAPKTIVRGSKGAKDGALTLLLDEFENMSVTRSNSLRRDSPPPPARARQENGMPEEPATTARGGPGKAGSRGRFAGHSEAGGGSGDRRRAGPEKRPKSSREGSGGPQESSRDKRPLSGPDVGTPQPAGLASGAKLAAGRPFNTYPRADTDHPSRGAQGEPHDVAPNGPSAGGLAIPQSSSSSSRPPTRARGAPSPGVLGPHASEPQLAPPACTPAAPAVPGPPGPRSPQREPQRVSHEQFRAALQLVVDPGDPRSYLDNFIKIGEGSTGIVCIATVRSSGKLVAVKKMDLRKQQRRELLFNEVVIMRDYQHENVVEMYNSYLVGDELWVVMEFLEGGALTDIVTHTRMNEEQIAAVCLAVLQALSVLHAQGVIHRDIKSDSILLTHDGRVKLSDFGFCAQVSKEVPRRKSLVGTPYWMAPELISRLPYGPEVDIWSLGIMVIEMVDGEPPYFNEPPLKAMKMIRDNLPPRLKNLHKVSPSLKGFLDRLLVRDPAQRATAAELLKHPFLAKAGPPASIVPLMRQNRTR
Mitogen-activated protein kinase 3 (Homo sapiens), sequence (P27361 whole entry, looked up): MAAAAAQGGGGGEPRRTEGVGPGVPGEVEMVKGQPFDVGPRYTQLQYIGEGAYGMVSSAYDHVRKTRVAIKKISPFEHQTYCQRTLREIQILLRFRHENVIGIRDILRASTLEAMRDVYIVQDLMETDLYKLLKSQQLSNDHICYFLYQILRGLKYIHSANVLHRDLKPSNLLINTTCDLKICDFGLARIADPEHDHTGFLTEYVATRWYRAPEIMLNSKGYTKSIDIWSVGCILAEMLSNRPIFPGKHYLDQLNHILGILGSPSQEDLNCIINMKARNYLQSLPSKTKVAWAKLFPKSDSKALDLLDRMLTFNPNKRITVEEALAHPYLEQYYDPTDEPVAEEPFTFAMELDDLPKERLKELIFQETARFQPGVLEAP
human Matrix Metalloproteinase-7 (MMP7), MMP7 (gene 4316), sequence (P09237 whole entry, looked up): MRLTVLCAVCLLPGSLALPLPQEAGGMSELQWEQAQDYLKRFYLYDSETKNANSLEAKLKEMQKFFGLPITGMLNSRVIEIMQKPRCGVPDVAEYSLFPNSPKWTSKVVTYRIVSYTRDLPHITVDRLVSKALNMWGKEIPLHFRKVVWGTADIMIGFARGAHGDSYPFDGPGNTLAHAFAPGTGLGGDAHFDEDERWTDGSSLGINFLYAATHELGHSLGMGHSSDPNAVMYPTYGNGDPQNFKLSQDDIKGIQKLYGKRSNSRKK
human Matrix Metalloproteinase-2 (MMP2), MMP2 (gene 4313), sequence (P08253 whole entry, looked up): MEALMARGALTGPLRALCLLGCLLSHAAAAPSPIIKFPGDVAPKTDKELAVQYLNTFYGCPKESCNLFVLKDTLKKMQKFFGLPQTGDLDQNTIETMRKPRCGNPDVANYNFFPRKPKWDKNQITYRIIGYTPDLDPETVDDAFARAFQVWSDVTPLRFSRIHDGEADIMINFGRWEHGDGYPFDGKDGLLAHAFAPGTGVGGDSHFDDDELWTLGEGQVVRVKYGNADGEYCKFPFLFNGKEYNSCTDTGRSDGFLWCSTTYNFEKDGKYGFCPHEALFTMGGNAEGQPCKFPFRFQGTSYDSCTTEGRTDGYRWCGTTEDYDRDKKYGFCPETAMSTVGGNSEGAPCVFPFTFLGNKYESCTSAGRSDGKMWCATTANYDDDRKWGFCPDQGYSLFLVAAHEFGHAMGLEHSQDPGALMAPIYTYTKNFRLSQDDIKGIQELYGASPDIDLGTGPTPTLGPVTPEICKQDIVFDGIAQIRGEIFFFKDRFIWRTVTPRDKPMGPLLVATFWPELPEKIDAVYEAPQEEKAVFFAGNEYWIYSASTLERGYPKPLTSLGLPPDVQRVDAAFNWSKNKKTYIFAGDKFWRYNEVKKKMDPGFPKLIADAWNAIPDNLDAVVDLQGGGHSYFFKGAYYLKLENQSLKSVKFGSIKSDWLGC
human Matrix Metalloproteinase-9 (MMP9), MMP9 (gene 4318), sequence (P14780 whole entry, looked up): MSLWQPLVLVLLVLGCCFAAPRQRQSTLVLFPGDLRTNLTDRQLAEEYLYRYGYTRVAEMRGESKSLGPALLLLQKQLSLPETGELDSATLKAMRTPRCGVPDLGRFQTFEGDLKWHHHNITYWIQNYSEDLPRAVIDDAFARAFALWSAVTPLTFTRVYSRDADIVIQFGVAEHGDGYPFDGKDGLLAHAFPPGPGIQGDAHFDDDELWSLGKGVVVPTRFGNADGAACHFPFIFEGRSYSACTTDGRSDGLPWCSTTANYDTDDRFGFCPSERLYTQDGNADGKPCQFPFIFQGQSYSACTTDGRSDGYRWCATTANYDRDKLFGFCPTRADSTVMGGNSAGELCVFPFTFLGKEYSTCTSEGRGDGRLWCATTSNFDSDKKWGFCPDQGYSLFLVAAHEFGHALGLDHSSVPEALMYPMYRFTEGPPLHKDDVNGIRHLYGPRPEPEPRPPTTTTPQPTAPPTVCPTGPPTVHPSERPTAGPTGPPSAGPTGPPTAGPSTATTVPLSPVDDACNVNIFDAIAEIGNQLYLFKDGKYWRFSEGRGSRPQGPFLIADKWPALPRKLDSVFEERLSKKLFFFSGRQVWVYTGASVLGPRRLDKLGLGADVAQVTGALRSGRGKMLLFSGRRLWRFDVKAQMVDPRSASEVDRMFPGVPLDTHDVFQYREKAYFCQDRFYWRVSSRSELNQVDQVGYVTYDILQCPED
human Matrix Metalloproteinase-3 (MMP3), MMP3 (gene 4314), sequence (P08254 whole entry, looked up): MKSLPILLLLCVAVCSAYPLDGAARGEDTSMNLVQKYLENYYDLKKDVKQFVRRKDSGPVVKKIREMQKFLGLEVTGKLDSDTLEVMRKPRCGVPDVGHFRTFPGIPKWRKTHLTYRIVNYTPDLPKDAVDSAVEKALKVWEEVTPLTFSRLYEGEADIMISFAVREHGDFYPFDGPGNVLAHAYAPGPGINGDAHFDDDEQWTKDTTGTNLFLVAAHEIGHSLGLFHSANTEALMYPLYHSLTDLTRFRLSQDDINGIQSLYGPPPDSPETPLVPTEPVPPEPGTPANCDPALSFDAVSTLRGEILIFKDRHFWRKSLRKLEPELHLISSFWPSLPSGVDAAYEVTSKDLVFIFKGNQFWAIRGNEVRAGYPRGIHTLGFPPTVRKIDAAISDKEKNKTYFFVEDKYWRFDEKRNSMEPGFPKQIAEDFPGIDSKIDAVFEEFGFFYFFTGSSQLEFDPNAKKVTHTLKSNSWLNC
human MAP Kinase-Activated Protein Kinase 2 (MAPKAPK2), MAPKAPK2 (gene 9261), sequence (P49137 whole entry, looked up): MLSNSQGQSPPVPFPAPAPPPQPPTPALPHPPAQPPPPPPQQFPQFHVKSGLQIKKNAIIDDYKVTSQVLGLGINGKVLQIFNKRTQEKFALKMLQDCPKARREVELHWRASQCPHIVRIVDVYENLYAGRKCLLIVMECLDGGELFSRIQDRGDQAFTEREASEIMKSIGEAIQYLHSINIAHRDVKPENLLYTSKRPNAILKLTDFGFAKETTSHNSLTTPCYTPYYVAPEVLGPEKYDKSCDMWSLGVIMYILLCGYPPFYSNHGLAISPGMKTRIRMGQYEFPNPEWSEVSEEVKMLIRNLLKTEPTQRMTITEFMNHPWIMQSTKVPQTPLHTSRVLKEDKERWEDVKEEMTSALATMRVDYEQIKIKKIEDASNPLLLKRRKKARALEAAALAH
human Matrix Metalloproteinase-1 (MMP1), MMP1 (gene 4312), sequence (P03956 whole entry, looked up): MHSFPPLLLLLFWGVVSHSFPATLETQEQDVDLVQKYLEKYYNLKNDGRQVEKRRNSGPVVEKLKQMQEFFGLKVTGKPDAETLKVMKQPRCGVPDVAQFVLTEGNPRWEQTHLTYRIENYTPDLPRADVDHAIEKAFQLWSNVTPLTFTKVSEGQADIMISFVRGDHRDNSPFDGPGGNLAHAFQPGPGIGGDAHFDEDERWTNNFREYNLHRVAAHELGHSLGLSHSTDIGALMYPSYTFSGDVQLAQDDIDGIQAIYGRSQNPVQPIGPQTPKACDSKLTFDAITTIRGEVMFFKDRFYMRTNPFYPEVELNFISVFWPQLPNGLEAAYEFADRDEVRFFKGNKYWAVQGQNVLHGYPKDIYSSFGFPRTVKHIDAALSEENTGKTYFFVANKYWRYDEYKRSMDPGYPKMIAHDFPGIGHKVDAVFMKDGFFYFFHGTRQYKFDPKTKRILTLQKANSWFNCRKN
human NIMA (Never In Mitosis Gene A)-Related Kinase 2 (NEK2), NEK2 (gene 4751), sequence (P51955 whole entry, looked up): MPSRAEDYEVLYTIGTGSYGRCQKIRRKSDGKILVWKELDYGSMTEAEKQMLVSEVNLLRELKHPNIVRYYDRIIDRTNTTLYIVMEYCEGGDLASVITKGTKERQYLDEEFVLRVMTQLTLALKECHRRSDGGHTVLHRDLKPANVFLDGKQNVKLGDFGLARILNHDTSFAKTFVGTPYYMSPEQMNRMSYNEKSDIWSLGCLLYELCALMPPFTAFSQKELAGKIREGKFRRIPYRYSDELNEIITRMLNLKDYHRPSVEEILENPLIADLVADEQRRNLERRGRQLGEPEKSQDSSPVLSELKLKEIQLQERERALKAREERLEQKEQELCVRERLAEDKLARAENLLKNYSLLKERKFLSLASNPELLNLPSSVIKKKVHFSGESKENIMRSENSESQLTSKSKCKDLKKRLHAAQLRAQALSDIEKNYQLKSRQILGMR
human Mitogen-Activated Protein Kinase 1 (MAPK 1), MAPK1 (gene 5594), sequence (P28482 whole entry, looked up): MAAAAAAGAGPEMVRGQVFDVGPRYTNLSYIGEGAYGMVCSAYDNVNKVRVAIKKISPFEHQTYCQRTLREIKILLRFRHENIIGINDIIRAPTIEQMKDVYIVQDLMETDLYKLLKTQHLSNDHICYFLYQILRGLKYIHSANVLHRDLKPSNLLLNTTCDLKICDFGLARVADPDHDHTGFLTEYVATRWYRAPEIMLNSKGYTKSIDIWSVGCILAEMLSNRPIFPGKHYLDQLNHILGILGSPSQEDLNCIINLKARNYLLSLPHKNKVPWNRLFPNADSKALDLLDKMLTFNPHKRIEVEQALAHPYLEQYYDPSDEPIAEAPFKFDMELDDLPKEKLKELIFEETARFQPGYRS

On to `CCN(CC)N=O`, for which the call in test [1], in [2] and in test [3] was inactive.

In the case of `ClCCOCCCl`, the compound was classed as inactive in test [1].

`c1ccc2c(c1)-c1cccc3cccc-2c13`: the result in [4] was inactive.

In the case of `CCCCCCCCCCCCCN1CC(C)OC(C)C1` (stereo unspecified), in test [4], the result was inactive.

On to `COc1cc(C=O)cc2c1[C@H](COC(N)=O)[C@]1(OC(C)=O)ON2C[C@H]2[C@@H]1N2C(C)=O`, for which the AC50 in test [5] was 0.00608 µM (active). Besides, the result in [6] and in [7] was inactive.

As to `CCNS(=O)(=O)C(F)(F)C(F)(F)C(F)(F)C(F)(F)C(F)(F)C(F)(F)C(F)(F)C(F)(F)F`, the compound was called inactive in test [8], in [6], in [9], in test [10], in test [3] and in test [11]. In addition, the compound was called inactive in test [7].

Turning to `O=C(Oc1ccc(Br)cc1)N1CCN2CCC1CC2`, the compound was called inactive in [2].

With `O=[N+]([O-])C(Br)(CO)CO`, the compound was called inactive in test [9].

Regarding `O=[N+]([O-])c1ccc(Oc2ccc(Cl)cc2Cl)cc1`, the call in test [12] and in test [13] was inactive.

As for `Nc1ccc(N=Nc2ccccc2)cc1`, the AC50 in test [12] was 16.9 µM (active).

As for `CN(C)[C@@H]1C(=O)C(C(N)=O)=C(O)[C@@]2(O)C(=O)C3=C(O)c4c(O)cccc4[C@@](C)(O)[C@H]3C[C@@H]12`, the compound was classed as inactive in test [14].

Regarding `CN(C)C(=O)Nc1ccc(Cl)cc1`, in test [15], the AC50 is 17.9 µM (active).

For `Cc1cc(N=Nc2ccccc2C)ccc1N`, the outcome in test [7] was inactive.

On to `CC(C)COC(=O)c1ccccc1C(=O)OCC(C)C`, for which the compound was called inactive in [10].

`O=C(Nc1ccccc1)c1ccccc1I`: the compound was classed as inactive in test [16], in test [14] and in test [10].

For the compound `COP(=S)(OC)SCN1C(=O)c2ccccc2C1=O`, in [12], the concentration at half-maximal activity (AC50) was 11.7 µM (active).

In the case of `CCCSC(=O)N(CCC)CCC`, the compound was called inactive in test [2].

For `Oc1ccccc1Cl`, the call in test [12], in test [15] and in test [17] was inactive.

`CCCCCOC(=O)c1ccccc1C(=O)OCCCCC`: in test [15], the outcome was inactive. For the same compound, the AC50 in [13] was 12.6 µM (active).

For `Cc1ccc(N=C=O)cc1N=C=O`, the AC50 in test [14] is 4.21 µM (active); in [15], 10.3 µM (active); in test [17] it was 40 µM (active). In test [13], the compound was classed as inactive.

`C1=Cc2cccc3cccc1c23`: the call in test [13] was inactive.

For the compound `Cn1cc(-c2ccccc2)c(=O)c(-c2cccc(C(F)(F)F)c2)c1`, the compound was classed as inactive in [7].

With `C[C@]12C=CC3=C4CCC(=O)C=C4CC[C@H]3[C@@H]1CC[C@@H]2O`, the result in test [6] and in test [7] was inactive.

Consider `Nc1ccc(Oc2ccc(N)cc2)cc1`, for which, in test [15], the AC50 is 19.2 µM (active).

In the case of `CC(C)N(Cc1ccccc1)C(=O)C(C)(C)C`, the result in test [2] and in test [10] was inactive.

In the case of `CS(=O)(=O)NC(=O)c1cc(Oc2ccc(C(F)(F)F)cc2Cl)ccc1[N+](=O)[O-]`, the compound was called inactive in [18].

Take `CCOc1cccc(C2(N3CCN(c4ccccc4)CC3)CCC(C)CC2)c1` (stereo unspecified): in test [12], the compound was called inactive. Also, in [14], the AC50 is 17.7 µM (active).

For `Nc1ccc(Cl)cc1N`, the call in test [2] was inactive.

Regarding `CNC(=O)Oc1cccc2c1OC(C)(C)C2`, the outcome in test [15] was inactive.

With `[As]#[In]`, the call in test [10] was inactive.

With `CC(C)(C)OOC(C)(C)CCC(C)(C)OOC(C)(C)C`, the result in test [18] was inactive.

As to `CCC[CH2][Sn]([Cl])([CH2]CCC)[CH2]CCC`, the AC50 in test [10] is 12.8 µM (active).

`CC(C)(C)C(O)(CCc1ccc(Cl)cc1)Cn1cncn1` (stereo unspecified): the compound was classed as inactive in test [15] and in test [17].

On to `O=Cc1ccco1`, for which the call in [13] was inactive.

`CCCCC(CC)COC(=O)c1ccc(C(=O)OCC(CC)CCCC)c(C(=O)OCC(CC)CCCC)c1` (stereo unspecified): the call in test [11] was inactive.

`Clc1ccc(C(c2ccc(Cl)cc2)C(Cl)(Cl)Cl)cc1`: the compound was called inactive in [15] and in test [13].

Turning to `c1ccc(C2CO2)cc1` (stereo unspecified), the outcome in [13] was inactive.
